We go through six molecules from ChEMBL document CHEMBL2218924, “A broad activity screen in support of a chemogenomic map for kinase signalling research and drug discovery” (Biochem J, 2013).

Assay [1] concerns the target T1, Mitogen-activated protein kinase kinase kinase 5 (Homo sapiens) (UniProt Q99683).
T1 sequence (whole entry): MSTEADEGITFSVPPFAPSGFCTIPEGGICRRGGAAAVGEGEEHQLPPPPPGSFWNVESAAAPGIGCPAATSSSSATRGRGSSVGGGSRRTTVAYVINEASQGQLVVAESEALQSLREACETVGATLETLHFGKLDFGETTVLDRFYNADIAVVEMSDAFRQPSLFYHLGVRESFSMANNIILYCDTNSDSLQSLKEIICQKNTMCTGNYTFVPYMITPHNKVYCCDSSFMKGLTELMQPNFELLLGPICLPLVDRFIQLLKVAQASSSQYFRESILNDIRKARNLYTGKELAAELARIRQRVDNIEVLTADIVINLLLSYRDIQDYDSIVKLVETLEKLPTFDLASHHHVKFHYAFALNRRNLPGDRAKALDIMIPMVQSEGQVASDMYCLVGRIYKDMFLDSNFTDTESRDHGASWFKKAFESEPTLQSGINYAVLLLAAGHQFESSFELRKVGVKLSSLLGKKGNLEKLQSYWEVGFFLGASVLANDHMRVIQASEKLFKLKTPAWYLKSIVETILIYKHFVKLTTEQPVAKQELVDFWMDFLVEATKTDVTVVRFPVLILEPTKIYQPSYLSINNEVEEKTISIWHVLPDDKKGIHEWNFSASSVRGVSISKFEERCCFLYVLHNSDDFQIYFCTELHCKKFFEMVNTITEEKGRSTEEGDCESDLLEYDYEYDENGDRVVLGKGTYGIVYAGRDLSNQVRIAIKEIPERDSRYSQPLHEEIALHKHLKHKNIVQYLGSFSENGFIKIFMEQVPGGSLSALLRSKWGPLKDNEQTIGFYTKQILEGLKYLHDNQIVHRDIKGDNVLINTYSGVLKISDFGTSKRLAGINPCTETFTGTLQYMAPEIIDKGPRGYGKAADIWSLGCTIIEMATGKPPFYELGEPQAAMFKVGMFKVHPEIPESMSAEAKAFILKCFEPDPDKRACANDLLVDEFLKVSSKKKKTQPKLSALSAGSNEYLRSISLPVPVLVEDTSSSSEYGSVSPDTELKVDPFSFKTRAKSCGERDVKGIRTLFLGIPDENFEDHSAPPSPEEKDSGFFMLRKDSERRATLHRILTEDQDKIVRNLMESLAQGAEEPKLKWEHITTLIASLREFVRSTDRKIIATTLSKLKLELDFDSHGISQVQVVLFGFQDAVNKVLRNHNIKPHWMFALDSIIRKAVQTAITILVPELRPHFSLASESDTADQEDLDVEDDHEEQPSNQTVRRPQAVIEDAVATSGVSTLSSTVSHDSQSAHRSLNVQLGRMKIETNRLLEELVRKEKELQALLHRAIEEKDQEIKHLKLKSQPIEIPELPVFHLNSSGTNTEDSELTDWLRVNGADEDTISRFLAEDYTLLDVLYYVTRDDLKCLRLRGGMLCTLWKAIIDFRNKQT
The following applies: at 10 µM.

Assay [2] addresses Tyrosine-protein kinase ABL1 (Homo sapiens) (UniProt P00519). To be noted: at 1 µM.
Assay [3] shares this target. The following applies: at 10 µM.
The target in assay [4] is Tyrosine-protein kinase ABL2 (Homo sapiens) (UniProt P42684). The following applies: at 1 µM.
Sequence of Tyrosine-protein kinase ABL2 (Homo sapiens) (P42684 whole entry): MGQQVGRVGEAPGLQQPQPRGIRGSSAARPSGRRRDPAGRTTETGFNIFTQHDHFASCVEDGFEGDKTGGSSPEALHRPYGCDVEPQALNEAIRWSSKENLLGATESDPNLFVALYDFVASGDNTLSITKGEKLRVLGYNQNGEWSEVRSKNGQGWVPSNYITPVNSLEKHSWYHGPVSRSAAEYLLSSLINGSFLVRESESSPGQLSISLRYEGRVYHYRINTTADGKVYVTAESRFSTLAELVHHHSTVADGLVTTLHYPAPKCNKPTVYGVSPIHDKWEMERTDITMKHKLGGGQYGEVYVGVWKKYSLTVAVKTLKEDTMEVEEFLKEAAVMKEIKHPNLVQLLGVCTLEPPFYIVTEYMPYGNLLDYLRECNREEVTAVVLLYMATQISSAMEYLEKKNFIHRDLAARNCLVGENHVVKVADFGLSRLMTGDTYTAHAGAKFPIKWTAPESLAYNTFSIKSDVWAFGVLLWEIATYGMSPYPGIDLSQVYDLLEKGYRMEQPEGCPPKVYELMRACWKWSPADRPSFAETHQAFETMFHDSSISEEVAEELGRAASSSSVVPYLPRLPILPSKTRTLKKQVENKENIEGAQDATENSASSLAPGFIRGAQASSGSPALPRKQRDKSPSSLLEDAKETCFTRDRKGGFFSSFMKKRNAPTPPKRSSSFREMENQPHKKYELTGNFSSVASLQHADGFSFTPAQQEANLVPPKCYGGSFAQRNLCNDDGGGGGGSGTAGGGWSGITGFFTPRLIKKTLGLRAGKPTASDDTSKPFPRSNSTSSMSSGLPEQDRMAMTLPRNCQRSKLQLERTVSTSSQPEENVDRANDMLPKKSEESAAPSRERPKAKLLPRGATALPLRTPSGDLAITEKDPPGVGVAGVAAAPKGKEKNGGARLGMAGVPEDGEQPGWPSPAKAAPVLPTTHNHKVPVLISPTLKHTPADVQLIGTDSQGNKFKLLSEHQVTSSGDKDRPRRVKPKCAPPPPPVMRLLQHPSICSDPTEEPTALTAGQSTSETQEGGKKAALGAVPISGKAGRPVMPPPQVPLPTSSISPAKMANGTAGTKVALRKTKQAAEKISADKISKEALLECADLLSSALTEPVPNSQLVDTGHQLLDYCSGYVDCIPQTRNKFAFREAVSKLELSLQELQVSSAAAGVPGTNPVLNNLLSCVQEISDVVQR
For assay [5] the target is unchanged. To be noted: at 10 µM.
The target in assay [6] is T2, Aurora kinase A (Homo sapiens) (UniProt O14965).
T2 sequence (whole entry): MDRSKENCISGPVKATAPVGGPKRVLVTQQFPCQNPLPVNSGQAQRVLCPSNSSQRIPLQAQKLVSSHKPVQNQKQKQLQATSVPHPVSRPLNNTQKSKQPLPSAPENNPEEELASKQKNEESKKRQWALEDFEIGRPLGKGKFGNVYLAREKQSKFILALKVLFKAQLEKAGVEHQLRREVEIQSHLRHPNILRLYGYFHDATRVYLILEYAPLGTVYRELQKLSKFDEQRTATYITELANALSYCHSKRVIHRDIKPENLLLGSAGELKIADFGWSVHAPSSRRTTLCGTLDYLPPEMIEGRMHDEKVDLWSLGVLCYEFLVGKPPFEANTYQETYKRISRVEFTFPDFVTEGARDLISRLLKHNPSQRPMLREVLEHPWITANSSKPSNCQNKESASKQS
The following applies: at 1 µM.

The target in assay [7] is T2, Aurora kinase A (Homo sapiens). To be noted: at 10 µM.
In assay [8] the target is Aurora kinase B (Homo sapiens) (UniProt Q96GD4). The following applies: at 1 µM.
Sequence of Aurora kinase B (Homo sapiens) (Q96GD4 whole entry): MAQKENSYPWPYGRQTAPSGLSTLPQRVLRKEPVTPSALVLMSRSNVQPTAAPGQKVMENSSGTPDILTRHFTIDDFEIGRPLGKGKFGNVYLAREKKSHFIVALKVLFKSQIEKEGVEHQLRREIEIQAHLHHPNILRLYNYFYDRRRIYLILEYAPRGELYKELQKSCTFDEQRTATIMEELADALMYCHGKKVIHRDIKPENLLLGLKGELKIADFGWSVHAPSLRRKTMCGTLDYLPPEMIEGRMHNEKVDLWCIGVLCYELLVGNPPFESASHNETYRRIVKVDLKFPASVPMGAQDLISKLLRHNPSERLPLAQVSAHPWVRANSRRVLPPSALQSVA
The target is the same in assay [9]. The following applies: at 10 µM.
For assay [10], the target named is T3, Aurora kinase C (Homo sapiens) (UniProt Q9UQB9).
T3 sequence (whole entry): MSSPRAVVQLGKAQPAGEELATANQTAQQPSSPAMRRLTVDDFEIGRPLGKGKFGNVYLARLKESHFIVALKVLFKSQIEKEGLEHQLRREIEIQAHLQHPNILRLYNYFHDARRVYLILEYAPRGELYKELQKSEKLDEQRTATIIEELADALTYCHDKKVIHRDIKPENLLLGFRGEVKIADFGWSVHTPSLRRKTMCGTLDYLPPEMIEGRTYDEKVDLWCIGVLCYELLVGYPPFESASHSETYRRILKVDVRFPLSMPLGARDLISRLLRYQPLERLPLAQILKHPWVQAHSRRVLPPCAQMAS
The following applies: at 1 µM.

Assay [11] concerns the target T3, Aurora kinase C (Homo sapiens). The following applies: at 10 µM.
Assay [12] has as its target Tyrosine-protein kinase receptor UFO (Homo sapiens) (UniProt P30530). To be noted: at 1 µM.
Assay [13] shares this target. The following applies: at 10 µM.
The target in assay [14] is Tyrosine-protein kinase BTK (Homo sapiens) (UniProt Q06187). To be noted: at 1 µM.
The target is the same in assay [15]. The following applies: at 10 µM.
Assay [16] addresses Tyrosine-protein kinase Blk (Homo sapiens) (UniProt P51451). To be noted: at 1 µM.
Assay [17] shares this target. The following applies: at 10 µM.
Assay [18] concerns the target Protein-tyrosine kinase 6 (Homo sapiens) (UniProt Q13882). To be noted: at 1 µM.
The target is the same in assay [19]. To be noted: at 10 µM.
Assay [20] addresses T4, Protein kinase C zeta type (Homo sapiens) (UniProt Q05513).
T4 sequence (whole entry): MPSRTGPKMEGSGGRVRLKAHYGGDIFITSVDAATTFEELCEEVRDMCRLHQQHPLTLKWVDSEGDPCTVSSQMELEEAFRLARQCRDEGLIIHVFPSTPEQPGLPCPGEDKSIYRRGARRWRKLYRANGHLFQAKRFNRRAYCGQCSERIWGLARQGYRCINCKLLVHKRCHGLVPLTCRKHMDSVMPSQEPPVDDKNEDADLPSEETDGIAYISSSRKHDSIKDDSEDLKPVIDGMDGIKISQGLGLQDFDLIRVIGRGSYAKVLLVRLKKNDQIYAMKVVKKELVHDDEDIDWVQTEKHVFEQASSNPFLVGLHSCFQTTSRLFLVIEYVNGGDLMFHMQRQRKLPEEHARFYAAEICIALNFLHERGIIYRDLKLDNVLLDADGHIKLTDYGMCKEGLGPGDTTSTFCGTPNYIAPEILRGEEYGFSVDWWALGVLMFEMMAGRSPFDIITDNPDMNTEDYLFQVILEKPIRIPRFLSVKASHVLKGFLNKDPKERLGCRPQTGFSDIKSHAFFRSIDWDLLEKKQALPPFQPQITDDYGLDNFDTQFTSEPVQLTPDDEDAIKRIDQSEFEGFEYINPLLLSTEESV
The following applies: at 1 µM.

Sequence of Protein-tyrosine kinase 6 (Homo sapiens) (Q13882 whole entry, looked up): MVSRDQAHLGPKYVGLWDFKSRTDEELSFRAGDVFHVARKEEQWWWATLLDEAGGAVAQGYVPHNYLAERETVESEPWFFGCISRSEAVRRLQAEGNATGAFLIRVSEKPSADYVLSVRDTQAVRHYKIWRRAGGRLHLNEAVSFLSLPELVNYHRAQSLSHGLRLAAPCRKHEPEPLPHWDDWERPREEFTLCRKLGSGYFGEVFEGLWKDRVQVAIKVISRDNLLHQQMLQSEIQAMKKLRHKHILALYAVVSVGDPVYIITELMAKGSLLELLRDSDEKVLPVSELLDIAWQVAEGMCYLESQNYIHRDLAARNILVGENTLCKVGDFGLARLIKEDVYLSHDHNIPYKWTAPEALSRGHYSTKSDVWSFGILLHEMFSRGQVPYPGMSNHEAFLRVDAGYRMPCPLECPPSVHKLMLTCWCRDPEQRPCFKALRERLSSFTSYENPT
Sequence of Tyrosine-protein kinase Blk (Homo sapiens) (P51451 2-505 limits assumed): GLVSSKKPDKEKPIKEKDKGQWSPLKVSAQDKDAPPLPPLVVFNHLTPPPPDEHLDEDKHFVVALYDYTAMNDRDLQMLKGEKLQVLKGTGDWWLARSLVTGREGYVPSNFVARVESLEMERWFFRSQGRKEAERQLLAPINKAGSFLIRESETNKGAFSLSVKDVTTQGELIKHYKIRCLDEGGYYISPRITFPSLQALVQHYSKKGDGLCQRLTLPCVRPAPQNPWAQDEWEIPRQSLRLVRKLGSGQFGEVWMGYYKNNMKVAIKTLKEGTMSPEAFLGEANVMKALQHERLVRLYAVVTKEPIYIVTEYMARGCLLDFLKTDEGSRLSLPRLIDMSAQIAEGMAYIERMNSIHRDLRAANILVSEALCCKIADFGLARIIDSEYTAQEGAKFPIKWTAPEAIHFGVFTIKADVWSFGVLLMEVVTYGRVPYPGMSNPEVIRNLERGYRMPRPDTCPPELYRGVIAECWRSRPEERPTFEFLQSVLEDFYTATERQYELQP
Sequence of Tyrosine-protein kinase ABL1 (Homo sapiens) (P00519 whole entry): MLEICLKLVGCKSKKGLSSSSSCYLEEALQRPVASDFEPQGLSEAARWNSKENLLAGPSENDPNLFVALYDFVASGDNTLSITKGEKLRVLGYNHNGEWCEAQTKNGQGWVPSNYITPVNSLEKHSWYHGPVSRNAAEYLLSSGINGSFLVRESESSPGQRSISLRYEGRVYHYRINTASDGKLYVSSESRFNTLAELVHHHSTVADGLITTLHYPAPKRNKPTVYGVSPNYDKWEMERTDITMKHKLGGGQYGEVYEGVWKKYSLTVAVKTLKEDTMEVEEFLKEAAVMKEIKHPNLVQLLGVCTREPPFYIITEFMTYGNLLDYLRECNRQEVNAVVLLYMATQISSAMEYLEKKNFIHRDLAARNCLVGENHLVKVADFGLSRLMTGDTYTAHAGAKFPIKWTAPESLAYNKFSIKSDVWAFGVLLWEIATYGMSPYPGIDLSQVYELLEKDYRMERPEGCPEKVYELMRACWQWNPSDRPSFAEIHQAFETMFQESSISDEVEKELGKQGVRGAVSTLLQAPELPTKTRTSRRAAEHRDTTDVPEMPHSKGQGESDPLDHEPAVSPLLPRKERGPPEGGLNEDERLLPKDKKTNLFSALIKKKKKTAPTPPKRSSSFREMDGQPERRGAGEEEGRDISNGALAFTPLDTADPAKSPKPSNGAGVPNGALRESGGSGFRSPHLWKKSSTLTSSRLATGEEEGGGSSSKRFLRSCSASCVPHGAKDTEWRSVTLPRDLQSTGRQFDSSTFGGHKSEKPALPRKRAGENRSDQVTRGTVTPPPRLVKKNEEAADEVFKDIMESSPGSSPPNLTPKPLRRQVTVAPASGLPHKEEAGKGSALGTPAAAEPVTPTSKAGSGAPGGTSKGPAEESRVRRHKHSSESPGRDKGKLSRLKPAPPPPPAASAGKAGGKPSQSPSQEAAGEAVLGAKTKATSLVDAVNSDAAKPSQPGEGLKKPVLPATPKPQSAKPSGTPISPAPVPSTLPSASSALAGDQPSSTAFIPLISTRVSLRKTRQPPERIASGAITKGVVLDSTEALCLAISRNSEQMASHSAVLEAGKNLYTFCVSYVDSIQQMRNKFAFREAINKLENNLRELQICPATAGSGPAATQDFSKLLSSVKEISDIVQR
Sequence of Tyrosine-protein kinase receptor UFO (Homo sapiens) (P30530 whole entry): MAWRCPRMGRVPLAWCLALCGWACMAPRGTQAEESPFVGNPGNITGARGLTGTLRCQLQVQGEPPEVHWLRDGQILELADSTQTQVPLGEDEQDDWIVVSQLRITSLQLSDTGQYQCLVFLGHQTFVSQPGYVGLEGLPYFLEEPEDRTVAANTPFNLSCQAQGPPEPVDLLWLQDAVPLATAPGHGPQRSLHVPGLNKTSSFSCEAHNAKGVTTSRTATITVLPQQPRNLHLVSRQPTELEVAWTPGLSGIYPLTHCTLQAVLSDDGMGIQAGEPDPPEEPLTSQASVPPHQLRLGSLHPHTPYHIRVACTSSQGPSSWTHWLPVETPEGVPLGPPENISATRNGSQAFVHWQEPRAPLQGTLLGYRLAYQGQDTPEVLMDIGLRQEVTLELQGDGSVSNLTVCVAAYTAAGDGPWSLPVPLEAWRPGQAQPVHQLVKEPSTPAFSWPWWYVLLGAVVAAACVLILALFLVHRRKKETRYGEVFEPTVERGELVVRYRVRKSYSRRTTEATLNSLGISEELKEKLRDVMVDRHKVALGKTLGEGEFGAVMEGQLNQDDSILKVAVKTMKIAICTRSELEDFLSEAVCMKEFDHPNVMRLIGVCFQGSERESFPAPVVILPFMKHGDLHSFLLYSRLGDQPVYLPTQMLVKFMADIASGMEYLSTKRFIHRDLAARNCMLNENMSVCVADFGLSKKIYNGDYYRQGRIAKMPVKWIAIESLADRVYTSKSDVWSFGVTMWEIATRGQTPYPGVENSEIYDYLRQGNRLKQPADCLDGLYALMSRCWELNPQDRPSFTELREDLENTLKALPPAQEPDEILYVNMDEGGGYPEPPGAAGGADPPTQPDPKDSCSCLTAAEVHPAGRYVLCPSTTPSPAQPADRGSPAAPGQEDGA

Turning to `CC(C)c1nn(-c2c(Cl)cccc2Cl)c2nc(Cc3ccc(OCCO)cc3)[nH]c(=O)c12`, the residual activity in assay [1] is 90%; in assay [2] it was 97%; in [3], 80%; in [4] it was 89%; in assay [5], 64%; in assay [6], 83%. The residual activity in assay [7] is 82%; in [8] it was 69%; in assay [9], 58%; in assay [10], 85%; in assay [11], 90%; in assay [12], 90%. Also, the residual activity came to 87% in assay [13]; 87% in assay [14]; 97% in [15]; 92% in assay [16]; 76% in assay [17].
Turning to `O=C(CCCc1ccc(-c2ccccc2F)cc1)Nc1ccc(O)cc1`, the residual activity in assay [1] was 105%; in assay [2], 110%; in [4] it was 105%; in [5] it was 86%; in assay [6], 130%; in [7], 102%. The residual activity in [8] is 107%; in assay [9], 91%; in assay [10], 97%; in [11] it was 92%; in [12], 105%; in assay [13], 100%. The residual activity was found to be 104% in assay [18], 96% in [19], 106% in [14] and 95% in [15].
As for `O=C1Nc2ccc(Cl)cc2/C1=C/c1cc(Cl)c(O)c(Cl)c1`, the residual activity worked out at 87% in [1]; 77% in assay [2]; 42% in [3]; 80% in assay [4]; 42% in assay [5]; 57% in [6]. In addition, the residual activity was 24% in assay [7]; 51% in assay [8]; 2% in assay [9]; 96% in [10]; 65% in assay [11]; 71% in [12]. Also, the residual activity in assay [13] came to 46%; in assay [18] it was 84%; in [19], 65%; in assay [14] it was 95%; in assay [15], 70%; in assay [16], 96%. For the same molecule, the residual activity in [17] turned out to be 50%.
As for `CCCCc1c(-c2ccc(OC)cc2)[nH]c2nccnc12`, the residual activity in [20] is 114% (inactive); in assay [2], 74%; in assay [3], 80%; in assay [4] it was 59%; in [5] it was 53%; in assay [6], 9%. Also, the residual activity in assay [7] is 13%; in assay [8], 1%; in assay [9], -1%; in assay [10], 59%; in assay [11], 54%; in [12], 77%. Further, the residual activity in assay [18] is 37%; in assay [19], 46%; in assay [14], 35%; in [15], 4%; in assay [16] it was 73%; in [17] it was 72%.
As to `O=c1cc(N2CCNCC2)oc2c(-c3ccccc3)cccc12`, the residual activity in assay [1] amounted to 78%; in [2], 88%; in assay [3] it was 89%; in [4], 97%; in assay [5] it was 101%; in [6] it was 95%. In addition, the residual activity was 80% in assay [7]; 79% in assay [8]; 63% in assay [9]; 80% in [12]; 76% in [13]; 99% in [19]. In addition, the residual activity in assay [17] turned out to be 71%.
For `Nc1n[nH]c2nc3ccccc3nc12`, the residual activity is 75% in assay [1]; 85% in assay [2]; 73% in assay [3]; 87% in [4]; 83% in assay [5]; 91% in assay [6]. For the same molecule, the residual activity in assay [7] turned out to be 77%; in assay [8], 77%; in assay [9], 26%; in assay [10] it was 72%; in [11], 30%; in assay [12] it was 94%. Further, the residual activity in assay [13] was found to be 96%; in assay [14], 88%; in assay [15] it was 88%; in [16], 89%; in assay [17], 88%.
